# Laboratory results reported in publication PMC7862700, “An all-to-all approach to the identification of sequence-specific readers for epigenetic DNA modifications on cytosine”.
# Experiments:
# Test in all cases: DAPPL (digital affinity profiling via proximity ligation, sequencing); 10 mM Tris-HCl pH 7.5, 50 mM NaCl, 1 mM DTT, 4% glycerol, room temperature, 30 min; GST-TFs on glutathione beads, 16-mer random dsDNA library, 0.1% formaldehyde crosslink after washing; high values mean tight binding
# FEV = biological target: T1, FEV (Homo sapiens, UniProt Q99581 1-238); conditions: protein: recombinant; tags: N-terminal GST; dsDNA, one strand shown
# T1 sequence: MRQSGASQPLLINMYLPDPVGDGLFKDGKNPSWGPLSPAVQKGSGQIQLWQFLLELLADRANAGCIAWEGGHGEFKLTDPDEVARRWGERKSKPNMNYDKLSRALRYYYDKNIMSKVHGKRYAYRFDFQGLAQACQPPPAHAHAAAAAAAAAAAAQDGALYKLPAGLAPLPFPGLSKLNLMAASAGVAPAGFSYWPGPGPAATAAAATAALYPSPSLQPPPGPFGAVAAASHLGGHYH
# Method in brief: (§1)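 The binding signal reported is, for every hexamer, its read frequency for a factor over its read frequency for the tag-only sample. Reads came from pools of yeast-expressed, GST-fused human transcription factors on glutathione beads, barcoded with DNA and mixed with that sample, which were incubated with 200 nmole of a random double-stranded 16-mer DNA library in Tris/NaCl/DTT/glycerol buffer at room temperature for 30 min. After washing, the pools were crosslinked with 0.1% formaldehyde, proximity-ligated with BsaI/T4 ligase for 1 h at 37 °C, PCR-amplified and sequenced on an Illumina NextSeq500.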
# ETV5 = ETV5 (Homo sapiens, UniProt P41161 1-510); conditions: protein: recombinant; tags: N-terminal GST; dsDNA, one strand shown
# Chain of ETV5 (P41161 whole entry): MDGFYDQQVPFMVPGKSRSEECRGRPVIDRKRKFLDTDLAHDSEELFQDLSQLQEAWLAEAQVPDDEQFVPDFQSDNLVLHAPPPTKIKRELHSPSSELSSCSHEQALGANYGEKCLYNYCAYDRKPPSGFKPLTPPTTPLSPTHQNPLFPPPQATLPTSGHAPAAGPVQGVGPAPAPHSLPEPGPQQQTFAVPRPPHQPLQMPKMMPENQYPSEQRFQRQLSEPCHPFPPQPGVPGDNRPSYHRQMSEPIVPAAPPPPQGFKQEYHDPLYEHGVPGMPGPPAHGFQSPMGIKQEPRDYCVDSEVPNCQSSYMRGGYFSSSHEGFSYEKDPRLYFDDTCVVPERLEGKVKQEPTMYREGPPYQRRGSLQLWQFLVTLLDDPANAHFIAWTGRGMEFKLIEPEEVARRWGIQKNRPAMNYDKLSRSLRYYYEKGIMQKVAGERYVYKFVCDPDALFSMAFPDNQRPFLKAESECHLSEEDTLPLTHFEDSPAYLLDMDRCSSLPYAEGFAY
# Method in brief: as §1
# HSF1 = HSF1 (Homo sapiens, UniProt Q00613 1-529); conditions: protein: recombinant; tags: N-terminal GST; chain copies: 3; dsDNA, one strand shown
# Chain of HSF1 (Q00613 whole entry): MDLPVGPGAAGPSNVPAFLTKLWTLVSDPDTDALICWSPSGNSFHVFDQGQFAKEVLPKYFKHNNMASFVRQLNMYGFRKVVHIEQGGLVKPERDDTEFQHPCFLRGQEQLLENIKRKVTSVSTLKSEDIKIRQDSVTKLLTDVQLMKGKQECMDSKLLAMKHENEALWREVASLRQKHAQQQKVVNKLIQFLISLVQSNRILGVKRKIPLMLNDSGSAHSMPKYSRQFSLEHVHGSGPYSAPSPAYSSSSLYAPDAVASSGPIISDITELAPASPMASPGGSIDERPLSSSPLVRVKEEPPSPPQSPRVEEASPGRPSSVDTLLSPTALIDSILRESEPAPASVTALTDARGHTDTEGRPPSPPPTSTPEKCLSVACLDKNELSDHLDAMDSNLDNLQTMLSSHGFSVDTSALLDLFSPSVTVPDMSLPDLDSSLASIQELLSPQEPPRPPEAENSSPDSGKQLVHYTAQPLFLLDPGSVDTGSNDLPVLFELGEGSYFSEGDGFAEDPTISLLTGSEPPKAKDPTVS
# Method in brief: as §1
# SPIC = biological target: T2, SPIC (Homo sapiens, UniProt Q8N5J4 1-248); conditions: protein: recombinant; tags: N-terminal GST; dsDNA, one strand shown
# T2 sequence: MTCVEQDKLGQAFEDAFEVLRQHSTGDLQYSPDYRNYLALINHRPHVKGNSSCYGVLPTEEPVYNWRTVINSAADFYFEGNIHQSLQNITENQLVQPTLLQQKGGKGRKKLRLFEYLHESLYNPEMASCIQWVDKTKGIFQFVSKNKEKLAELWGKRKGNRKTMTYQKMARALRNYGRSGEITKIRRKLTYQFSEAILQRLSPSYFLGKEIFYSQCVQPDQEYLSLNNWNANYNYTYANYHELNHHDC
# Method in brief: as §1
# ELF4 = ELF4 (Homo sapiens, UniProt Q99607 1-663); conditions: protein: recombinant; tags: N-terminal GST; dsDNA, one strand shown
# Chain of ELF4 (Q99607 whole entry): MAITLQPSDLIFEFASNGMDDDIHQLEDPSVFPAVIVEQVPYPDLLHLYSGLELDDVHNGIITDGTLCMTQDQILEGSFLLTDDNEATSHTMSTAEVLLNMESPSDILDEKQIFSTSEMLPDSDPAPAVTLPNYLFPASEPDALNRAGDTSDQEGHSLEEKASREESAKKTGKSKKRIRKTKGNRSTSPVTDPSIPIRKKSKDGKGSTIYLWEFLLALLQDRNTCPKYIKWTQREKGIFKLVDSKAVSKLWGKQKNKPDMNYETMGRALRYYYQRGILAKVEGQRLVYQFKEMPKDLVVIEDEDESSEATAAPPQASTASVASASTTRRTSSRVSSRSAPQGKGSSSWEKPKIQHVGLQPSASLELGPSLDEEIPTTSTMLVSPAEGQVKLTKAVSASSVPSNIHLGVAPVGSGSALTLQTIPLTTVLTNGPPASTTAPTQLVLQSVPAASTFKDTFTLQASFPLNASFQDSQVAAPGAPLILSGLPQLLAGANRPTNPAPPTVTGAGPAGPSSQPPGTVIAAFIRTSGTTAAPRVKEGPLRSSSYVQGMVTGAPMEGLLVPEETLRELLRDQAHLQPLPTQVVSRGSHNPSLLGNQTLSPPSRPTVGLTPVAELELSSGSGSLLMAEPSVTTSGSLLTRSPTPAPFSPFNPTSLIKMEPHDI
# Method in brief: as §1
# ELK4 = biological target: T3, ELK4 (Homo sapiens, UniProt P28324-2 1-405); conditions: protein: recombinant; tags: N-terminal GST; dsDNA, one strand shown
# T3 sequence: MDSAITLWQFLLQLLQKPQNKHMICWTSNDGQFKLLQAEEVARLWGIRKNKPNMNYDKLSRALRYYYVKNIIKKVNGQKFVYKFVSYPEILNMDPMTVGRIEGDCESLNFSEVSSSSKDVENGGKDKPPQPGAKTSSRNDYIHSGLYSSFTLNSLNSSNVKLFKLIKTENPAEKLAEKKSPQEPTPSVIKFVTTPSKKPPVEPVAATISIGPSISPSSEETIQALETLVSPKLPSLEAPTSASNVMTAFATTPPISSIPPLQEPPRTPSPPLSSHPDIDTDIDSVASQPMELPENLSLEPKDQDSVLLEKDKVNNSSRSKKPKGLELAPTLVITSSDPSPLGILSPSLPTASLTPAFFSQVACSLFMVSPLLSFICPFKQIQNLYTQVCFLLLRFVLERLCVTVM
# Method in brief: as §1
# ETV2 = biological target: T4, ETV2 (Homo sapiens, UniProt O00321 1-342); conditions: protein: recombinant; tags: N-terminal GST; dsDNA, one strand shown
# T4 sequence: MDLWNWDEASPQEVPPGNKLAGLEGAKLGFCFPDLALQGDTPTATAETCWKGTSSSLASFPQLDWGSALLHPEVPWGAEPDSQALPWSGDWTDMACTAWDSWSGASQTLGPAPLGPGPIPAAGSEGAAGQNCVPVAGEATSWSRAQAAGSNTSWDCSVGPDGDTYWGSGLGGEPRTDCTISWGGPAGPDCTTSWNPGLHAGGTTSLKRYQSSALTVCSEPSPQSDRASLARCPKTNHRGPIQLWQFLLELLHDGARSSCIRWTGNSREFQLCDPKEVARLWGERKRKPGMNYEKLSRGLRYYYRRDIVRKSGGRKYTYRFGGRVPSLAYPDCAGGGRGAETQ
# Method in brief: as §1
# ELF3 = biological target: T5, ELF3 (Homo sapiens, UniProt P78545 1-371); conditions: protein: recombinant; tags: N-terminal GST; dsDNA, one strand shown
# T5 sequence: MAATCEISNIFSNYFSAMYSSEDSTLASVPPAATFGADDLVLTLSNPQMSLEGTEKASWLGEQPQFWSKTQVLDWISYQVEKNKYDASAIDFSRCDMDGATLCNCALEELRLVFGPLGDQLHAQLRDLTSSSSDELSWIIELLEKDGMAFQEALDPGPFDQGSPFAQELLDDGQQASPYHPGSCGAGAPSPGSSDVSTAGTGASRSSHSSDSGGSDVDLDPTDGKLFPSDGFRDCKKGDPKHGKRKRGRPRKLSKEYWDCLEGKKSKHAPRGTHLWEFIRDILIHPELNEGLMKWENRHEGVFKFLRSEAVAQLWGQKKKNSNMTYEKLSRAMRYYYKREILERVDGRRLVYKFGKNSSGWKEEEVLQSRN
# Method in brief: as §1
# CRX = CRX (Homo sapiens, UniProt O43186 1-299); conditions: protein: recombinant; tags: N-terminal GST; dsDNA, one strand shown
# Chain of CRX (O43186 whole entry): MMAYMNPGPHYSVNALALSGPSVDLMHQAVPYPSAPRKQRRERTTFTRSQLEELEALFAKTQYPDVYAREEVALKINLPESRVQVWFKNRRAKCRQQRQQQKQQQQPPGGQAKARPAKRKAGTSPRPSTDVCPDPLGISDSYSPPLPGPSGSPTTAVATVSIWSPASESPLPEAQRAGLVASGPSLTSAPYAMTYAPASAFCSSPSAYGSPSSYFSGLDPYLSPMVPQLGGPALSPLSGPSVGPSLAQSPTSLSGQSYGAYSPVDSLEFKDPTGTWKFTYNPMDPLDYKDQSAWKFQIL
# Method in brief: as §1
sequence,measurement,setting,value
TTTGGG,binding signal,FEV,"1.31 fold enrichment (6-mer frequency, TF over GST control)"
same,binding signal,ETV5,"1.39 fold enrichment (6-mer frequency, TF over GST control)"
same,binding signal,HSF1,"1.36 fold enrichment (6-mer frequency, TF over GST control)"
same,binding signal,SPIC,"1.16 fold enrichment (6-mer frequency, TF over GST control)"
same,binding signal,ELF4,"1.41 fold enrichment (6-mer frequency, TF over GST control)"
same,binding signal,ELK4,"1.41 fold enrichment (6-mer frequency, TF over GST control)"
same,binding signal,ETV2,"1.42 fold enrichment (6-mer frequency, TF over GST control)"
same,binding signal,ELF3,"1.7 fold enrichment (6-mer frequency, TF over GST control)"
same,binding signal,CRX,"1.57 fold enrichment (6-mer frequency, TF over GST control)"
